Cycloheximide cs: counter-screen hit for Shiga toxin inhibitors, cycloheximide. cell reporter, cycloheximide protein synthesis inhibition counterscreen. max response, %. hit rate 12% among 300,000; in the data active = max response mostly above about 13%, no sharp cut-off; inactive = mostly below about 14%; note: read at 38.3 µM for the half of the compounds with a filed dose; 0% is about no effect
AMA1-RON2 inh: inhibitors of Plasmodium falciparum AMA1-RON2 interaction. AlphaScreen AMA1-biotinylated RON2 peptide binding. Potency, µM (series often up to 58.2 µM), for inactives: at the top dose activity change, negative = inhibition, usual class: inhibitors. hit rate 0.2% among 360,000. AID 720542;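 note: potency is the fitted concentration of half-maximal effect; 0% = vehicle wells and -100% = peptide control; nearly all actives have a fitted effect of over 45% in size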
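AMA1 (3D7) with his tag at 25 nM final met compounds first, then biotinylated RON2 peptide at 25 nM; detection used donor plus acceptor beads, 10 µg/mL apiece, read by AlphaScreen after 30 min at room temperature.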
Shiga inhibitor: Shiga toxin inhibition; Vero cells, Shiga toxin protein synthesis inhibition reporter; inhibition, % at 38.7 µM; hit rate 9.2% among 290,000; AID 2315; in the data active = inhibition mostly above about 28%, no sharp cut-off; inactive = mostly below about 43%; note: 0% is about no effect
HCV inhibitor: blocks hepatitis C virus; Potency, µM (top dose mostly 41.8 µM), inactives show top-dose activity change, negative = inhibition, hits mostly inhibitors; AID 651820; hit rate 3.4% among 340,000; Huh7.5.1 HCVcc-Cre infection, luciferase reporter, 44 h; note: potency is the fitted concentration of half-maximal effect; % is set by controls: 0 for no effect and ±100 for the full control effect
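Luciferase read-out (15 sec integration) after a 15 min room-temperature substrate step quantifies HCVcc-Cre infection. Cells, 1,000 per well, had compound added 4 h post-plating, then virus at ~0.5 moi, and were cultured 44 h.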
Pf growth 48h: inhibits P. falciparum growth in the first generation, 48 h. P. falciparum luciferase growth in erythrocytes, 48 h. Potency, µM (titrated, usually from 28.7 µM), for inactives: at the top dose activity change, negative = inhibition, usual class: inhibitors. hit rate 5.9% among 310,000; note: potency is the fitted concentration of half-maximal effect; % is set by controls: 0 for no effect and ±100 for the full control effect
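Read-out is firefly luciferase luminescence from an integrated reporter in P. falciparum, so falling signal marks reduced parasite growth. Infected erythrocytes were at 2% hematocrit and 0.1% parasitemia (final) in Albumax-supplemented RPMI 1640.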
Pf growth 96h: P. falciparum growth inhibition at 96 hours | Potency, µM (doses to about 28.7 µM), for the others: at the highest dose activity change, negative = inhibition, actives largely listed as inhibitors | P. falciparum luciferase reporter growth, 96 h | hit rate 6.9% among 320,000; note: potency is the fitted concentration of half-maximal effect; % is set by controls: 0 for no effect and ±100 for the full control effect
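Parasite growth measured via integrated firefly luciferase reporter in P. falciparum. Infected erythrocytes at 2% hematocrit, 0.05% parasitemia final were treated 96 hours at 37 C under 5% CO2, and luminescence was read.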
* hit, by the source's call. Shown are actives, neighbours in structure and some others; about 21% of the full set was active somewhere. Unless noted, calls come from the whole dose curve; as a rule, active = well fitted curve in the direction sought with a large enough effect; inconclusive = small, poorly fitted or top-dose-only effect, or another doubt; inactive = no such curve, though single readings can be large; an effect the other way counts as inactive or inconclusive.

`Cc1ccc(C(=O)COC(=O)c2ccc(Br)o2)cc1C` gave Cycloheximide cs 40.3*, AMA1-RON2 inh 0.0%, Shiga inhibitor 62.7*, HCV inhibitor -13.8% and Pf growth 96h 8.5%.
`Cc1ccc(C)c(OCc2cc(C(=O)N3CCN(c4ccccc4C)CC3C)no2)c1` (configuration not stated) gave Cycloheximide cs 31.3*, AMA1-RON2 inh 0.0%, Shiga inhibitor 113.5*, HCV inhibitor inconclusive, Pf growth 48h 5.7% and Pf growth 96h 11.7µM*.
Cc1ccc(C(=O)Nc2ccc3c(c2)C(=O)N(C)C3=O)c(C)c1 was read as Cycloheximide cs 16.5, AMA1-RON2 inh 8.8%, Shiga inhibitor 20.8, HCV inhibitor 12.0%, Pf growth 48h 11.7% and Pf growth 96h 24.6%.
For COc1ccc(OCC(=O)Nc2cc3c(cc2C(=O)O)OCCCO3)cc1 the results were Cycloheximide cs -0.9, AMA1-RON2 inh -5.2%, Shiga inhibitor -5.9, HCV inhibitor 5.6%, Pf growth 48h 13.0% and Pf growth 96h 8.5%.
COc1ccc(CN(C)CC(O)COC(c2ccccc2)c2ccccc2)c(OC)c1OC (configuration not stated) was read as Cycloheximide cs -4.4, AMA1-RON2 inh 0.5%, Shiga inhibitor -6.8, HCV inhibitor 15.8µM*, Pf growth 48h 10.4µM* and Pf growth 96h inconclusive.
Screening CCCSc1nnc2c(n1)OC(c1sccc1C)Nc1ccccc1-2 (configuration not stated) returned Cycloheximide cs 40.6* and Shiga inhibitor 65.7*.
Screening COCc1ccc([C@@H]2C[C@H]3CN(Cc4ccccc4C)C(=O)[C@]34CCCN24)o1 returned Cycloheximide cs 20.6*, AMA1-RON2 inh -5.0%, Shiga inhibitor 32.0*, HCV inhibitor -13.3%, Pf growth 48h -15.4% and Pf growth 96h inconclusive.
Screening Cc1ccc(NC(=O)CSc2nnc(Cc3cccn3C)n2-c2ccc(F)cc2)c(C)c1 returned Cycloheximide cs -6.0, AMA1-RON2 inh -2.9%, Shiga inhibitor 22.5, HCV inhibitor -2.3% and Pf growth 96h 9.28µM*.
Screening CC(=O)NC(c1cccc(F)c1)c1nc(/C=C/c2ccccc2)cs1 (configuration not stated) returned AMA1-RON2 inh 14.2%.
Screening CCc1cc(=O)oc2c(CNCc3ccc(OC)cc3OC)c(O)c(Cl)cc12 returned Cycloheximide cs -0.8, AMA1-RON2 inh 14.1%, Shiga inhibitor -8.1, HCV inhibitor 16.8%, Pf growth 48h inconclusive and Pf growth 96h inconclusive.
`Cc1ccc(S(=O)(=O)Nc2cc(C(C(=O)OC(C)C)C(=O)C(F)(F)F)c(O)c3ccccc23)c(C)c1` (configuration not stated) gave Cycloheximide cs -2.4, AMA1-RON2 inh -0.2%, Shiga inhibitor -9.8, HCV inhibitor inconclusive, Pf growth 48h 13.1µM* and Pf growth 96h 5.22µM*.
CC1CC(C)(C)Nc2ccc(OC(=O)c3ccco3)cc21 (configuration not stated) was read as Cycloheximide cs 48.8*, AMA1-RON2 inh -6.5%, Shiga inhibitor 121.3*, HCV inhibitor -3.1%, Pf growth 48h inconclusive and Pf growth 96h -11.6%.
`COc1ccc(NC(=O)COC(=O)CCC(=O)c2cccs2)cc1OC` gave AMA1-RON2 inh 2.9%, HCV inhibitor 0.4%, Pf growth 48h -4.9% and Pf growth 96h 5.1%.
Screening CC(C)(C)c1ccccc1NC(=O)NC1CCN(Cc2c(F)cccc2Cl)CC1 returned Cycloheximide cs -1.8, AMA1-RON2 inh 16.3%, Shiga inhibitor -11.7, HCV inhibitor 9.9%, Pf growth 48h 7.38µM* and Pf growth 96h inconclusive.
For COc1ccc(OCc2nnc(SCC(=O)NC3CCCCC3)o2)cc1 the results were Cycloheximide cs 9.7, AMA1-RON2 inh -1.6%, Shiga inhibitor 29.7*, HCV inhibitor 5.1%, Pf growth 48h 43.1% and Pf growth 96h 3.6%.
For CN(C)S(=O)(=O)c1ccc(NC(=O)Cc2ccc(S(=O)(=O)N3CCOCC3)s2)cc1 the results were Cycloheximide cs 4.1, AMA1-RON2 inh inconclusive, Shiga inhibitor -11.3, HCV inhibitor 11.9%, Pf growth 48h inconclusive and Pf growth 96h 9.28µM*.
CCCCN(CC)CCNC(=O)c1cc2c(=O)n(CC)c3ccccc3c2s1 was read as Cycloheximide cs -3.7, AMA1-RON2 inh 0.0%, Shiga inhibitor -10.5, HCV inhibitor 2.51µM*, Pf growth 48h inconclusive and Pf growth 96h 79.0%.
Screening Cc1ccsc1S(=O)(=O)N1CCCC(CCC(=O)NCc2ccccc2F)C1 (configuration not stated) returned Cycloheximide cs 6.7, AMA1-RON2 inh 7.3%, Shiga inhibitor 14.1, HCV inhibitor -30.9%, Pf growth 48h -8.6% and Pf growth 96h 13.9%.
`COc1ccc(-c2nnc(SCC(=O)Nc3cc(C)on3)o2)cc1` gave Cycloheximide cs 32.9*, AMA1-RON2 inh 114.5%, Shiga inhibitor 44.0*, HCV inhibitor 1.0%, Pf growth 48h 8.1% and Pf growth 96h inconclusive.
`FC(F)(F)c1ccc(-c2cccc3c2C2CC3CCN2C(=S)NCCc2ccccc2)cc1` (configuration not stated) gave AMA1-RON2 inh 4.2%.
CC1=C(C(=O)Nc2ccccn2)C(c2ccc(Br)cc2)n2ncnc2N1 (configuration not stated) was read as Cycloheximide cs 22.0, AMA1-RON2 inh 1.5%, Shiga inhibitor 23.9, HCV inhibitor -9.0%, Pf growth 48h 37.8% and Pf growth 96h -16.8%.
CC1(C(=O)NS(=O)(=O)c2cccs2)CCN1C(=O)c1ccco1 (configuration not stated) was read as AMA1-RON2 inh 9.4%.
COC(=O)C(CC(=O)c1ccc(Cl)cc1)c1ccc(C(C)C)cc1 (configuration not stated) was read as Cycloheximide cs 36.7*, AMA1-RON2 inh 7.5%, Shiga inhibitor 70.3*, HCV inhibitor 6.4%, Pf growth 48h -18.9% and Pf growth 96h inconclusive.
For CN(C)/C=C/c1c([N+](=O)[O-])c2ccc(O)cc2n1-c1ccccc1 the results were Cycloheximide cs -1.1, AMA1-RON2 inh -15.2%, Shiga inhibitor -6.1, HCV inhibitor inconclusive, Pf growth 48h inconclusive and Pf growth 96h 10.4µM*.
Screening O=C(c1c[nH]c2ccccc12)N1CCOCC1 returned Cycloheximide cs 2.4, AMA1-RON2 inh -1.8%, Shiga inhibitor -8.3, HCV inhibitor 2.1%, Pf growth 48h inconclusive and Pf growth 96h 30.6%.
For CCOC(=O)c1ccc(NC(=O)CSCc2ccco2)cc1 the results were Cycloheximide cs 12.6*, AMA1-RON2 inh 59.7%, Shiga inhibitor 31.9*, HCV inhibitor -0.3%, Pf growth 48h inconclusive and Pf growth 96h inconclusive.
`Cc1c(NC(=O)CSC(=S)N2CCCC2)c(=O)n(-c2ccccc2)n1C` gave AMA1-RON2 inh -11.4%, HCV inhibitor -2.0%, Pf growth 48h 37.5% and Pf growth 96h inconclusive.
`COc1cc(/C=N\NC(=O)CNC(=O)C2COc3ccccc3O2)ccc1O` (configuration not stated) gave Cycloheximide cs 0.8, AMA1-RON2 inh 8.8%, Shiga inhibitor -8.2, HCV inhibitor 7.6%, Pf growth 48h 2.1% and Pf growth 96h 23.8%.
